Several values for one entry are separate records, joined by “and”; a condition that tells them apart may be missing. Identical values can stand only once. Records with an inconclusive call do not appear. Entries that show only a call come without a potency. A number with no mark means an inactive call. Activity calls are given as the source filed them. The call rests on the fitted dose curve; in most records, active means well fitted curve in the direction sought with a large enough effect; inconclusive means small, poorly fitted or top-dose-only effect, or another doubt; inactive means no such curve, though single readings can be large; an effect the other way counts as inactive or inconclusive. Where a SMILES comes first, the peptide text is derived from it. [ ]: non-standard residue; d: D form. pGlu = O=C1CC[C@@H](C(=O)O)N1; Thz = O=C(O)[C@@H]1CSCN1
What was measured:
C33A = assay: Primary qHTS to identify gynecologic anti-cancer compounds using libraries of approved drugs and bioactive compounds (AID 1345084); conditions: Gynecologic cancer cell panel viability, ATPlite luminescence, 48 h; series mostly up to 57.5 µM; further: nearly all actives have a fitted effect of over 55% in size; further: potency means the concentration at half of the fitted maximal effect
In short: (§1)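 Cells, 1,000 per well, were allowed to settle for 16 h at 37 C before compound addition. Five concentrations were tested for 48 h, and viability was read by ATPlite luminescence after 15 min at room temperature.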

CAOV3 = assay: as above; conditions: Gynecologic cancer cell panel viability, ATPlite luminescence, 48 h; series mostly up to 57.5 µM
In short: as §1

CASKI = assay: as above; conditions: Gynecologic cancer cell panel viability, ATPlite luminescence, 48 h; series mostly up to 57.5 µM
In short: as §1

Es-2 = assay: as above; conditions: Gynecologic cancer cell panel viability, ATPlite luminescence, 48 h; series mostly up to 57.5 µM
In short: as §1

HeLa = assay: as above; conditions: Gynecologic cancer cell panel viability, ATPlite luminescence, 48 h; series mostly up to 57.5 µM
In short: as §1

Hek293T = assay: as above; conditions: Gynecologic cancer cell panel viability, ATPlite luminescence, 48 h, control line for the selectivity index; series mostly up to 57.5 µM
In short: as §1

JEG-3 = assay: as above; conditions: Gynecologic cancer cell panel viability, ATPlite luminescence, 48 h; series mostly up to 57.5 µM
In short: as §1

OV90 = assay: as above; conditions: Gynecologic cancer cell panel viability, ATPlite luminescence, 48 h; series mostly up to 57.5 µM
In short: as §1

PA-1 = assay: as above; conditions: Gynecologic cancer cell panel viability, ATPlite luminescence, 48 h; series mostly up to 57.5 µM
In short: as §1

SKOV3 = assay: as above; conditions: Gynecologic cancer cell panel viability, ATPlite luminescence, 48 h; series mostly up to 57.5 µM
In short: as §1

Tov-21-G = assay: as above; conditions: Gynecologic cancer cell panel viability, ATPlite luminescence, 48 h; series mostly up to 57.5 µM
In short: as §1

Tov112D = assay: as above; conditions: Gynecologic cancer cell panel viability, ATPlite luminescence, 48 h; series mostly up to 57.5 µM
In short: as §1

[1] = Drug repurposing screens with cells derived from glioblastoma tumor samples (AID 1345199); conditions: GBM patient neurospheres viability, ATP luminescence, 48 h; further: nearly all actives have a fitted effect of over 40% in size; further: potency means the concentration at half of the fitted maximal effect
In short: (§2)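 Primary testing used CD133+ neurospheres from four GBM patients, seven concentrations, 48 h exposure and ATP-based viability; confirmation added three slower-growing patient lines.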

astro = assay: as above; conditions: viability, ATP luminescence, 48 h; series mostly up to 45.9 µM
In short: as §2

NIH3T3 = assay: qHTS assay to identify novel small-molecules to repurpose for Merkel cell carcinoma treatment (AID 1296009); conditions: MCC and control cell lines, CellTiter-Glo viability, 72 h; at 44.8 µM (top of the series) unless noted; further: nearly all actives have a fitted effect of over 60% in size
In short: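 Dose-response viability screen; 72 hr exposure at 37 degree celsius; CellTiter-Glo added, 10 min room temperature, luminescence read; RLUs scaled between no-cell and DMSO wells.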

[2] = at 45.9 µM (top of the series), tumour line B
[3] = at 45.9 µM (top of the series), tumour line D
[4] = at 46.1 µM (top of the series), tumour line C
[5] = at 46 µM (top of the series), tumour line A

| Compound | Potency (C33A) | Potency (CAOV3) | Potency (CASKI) | Potency (Es-2) | Potency (HeLa) | Potency (Hek293T) | Potency (JEG-3) | Potency (OV90) | Potency (PA-1) | Potency (SKOV3) | Potency (Tov-21-G) | Potency (Tov112D) | activity, negative = cell killing [1, 2] | activity, negative = cell killing [1, 3] | activity, negative = cell killing [1, 4] | Potency ([1]; tumour line A) | Potency (astro) | outcome (NIH3T3) | activity, negative = cell killing [1, 5] [%] |
| --- | --- | --- | --- | --- | --- | --- | --- | --- | --- | --- | --- | --- | --- | --- | --- | --- | --- | --- | --- |
| COc1cc(CNC(=O)CCCC/C=C/C(C)C)ccc1O | inactive | inactive | inactive | inactive | inactive | inactive | inactive | inactive | inactive | inactive | inactive | inactive | -4.61% | -7.09% | 17.4% | 11.2 µM (active) | inactive |  |  |
| O=c1[nH]c2ccccc2n1CCCN1CCN(C(c2ccccc2)c2ccccc2)CC1 | inactive |  |  |  | inactive |  | inactive |  |  |  |  | inactive |  |  |  |  | inactive |  |  |
| CN(CCCOc1ccc(Cc2ccccc2)cc1)CCC(=O)O | inactive | inactive | inactive | inactive | inactive | inactive | inactive | inactive | inactive | inactive | inactive | inactive |  |  |  |  |  | inactive |  |
| O=C(O)[C@H](CC(=O)N1C[C@H]2CCCC[C@H]2C1)Cc1ccccc1 | inactive | inactive | inactive | inactive | inactive | inactive | inactive | inactive | inactive | inactive | inactive | inactive | -13.2% | -11.7% | -20.5% |  | inactive |  | -25.9 |
| NS(=O)(=O)c1ccc(-n2nc(C(F)(F)F)cc2-c2ccc(Cl)cc2)cc1 | inactive |  | inactive | inactive | inactive | inactive | inactive | inactive | inactive | inactive | inactive | inactive |  |  |  |  |  |  |  |
| CCNC(=O)[C@H]1O[C@@H](n2cnc3c(N)nc(NCCc4ccc(CCC(=O)O)cc4)nc32)[C@H](O)[C@@H]1O | inactive |  | inactive | inactive | inactive | inactive | inactive | inactive | inactive | inactive | inactive | inactive |  |  |  |  |  |  |  |
| O=C(O)c1cc(O)c(O)c(O)c1 | inactive |  | inactive | inactive | inactive | inactive | inactive | inactive | inactive |  | inactive | inactive | -10.4% | -20.6% | 20.7% |  | inactive |  |  |
| COc1cc(/C=C/C(=O)N2CCN(CC(=O)N3CCCC3)CC2)cc(OC)c1OC | inactive | inactive | inactive | inactive | inactive | inactive | inactive | inactive | inactive |  | inactive | inactive | -11% | -1.45% | -18.6% |  | inactive | inactive | -40.7 |
| CN1[C@@H]2CC[C@H]1CC(OC(=O)C(CO)c1ccccc1)C2 (stereo not given in full) | inactive |  | inactive | inactive | inactive | inactive | inactive | inactive | inactive | inactive | inactive | inactive | -12.1% and -3.29% | -9.67% and -14.2% | 4.75% and 11.7% |  | inactive |  |  |
| O=C(O)CC1CC(c2ccccc2)=NO1 (stereo not given) | inactive |  | inactive | inactive | inactive | inactive | inactive | inactive | inactive | inactive | inactive | inactive |  |  |  |  |  |  |  |
| Nc1ccc(O)c([N+](=O)[O-])c1 | inactive | inactive | inactive | inactive | inactive | inactive | inactive |  | inactive | inactive | inactive | inactive |  |  |  |  |  |  |  |
| CC1(C)[C@@H](O)CC[C@]2(C)[C@H]3C(=O)C=C4[C@@H]5C[C@@](C)(C(=O)O)CC[C@]5(C)CC[C@@]4(C)[C@]3(C)CC[C@@H]12 | inactive |  | inactive | inactive | inactive | inactive | inactive | inactive | inactive | 3.16 µM (active) | inactive | inactive | -26.1% and -10.2% | 9.17% and -11.9% | -0.581% and -19.2% |  | inactive |  |  |
| Nc1ccc([N+](=O)[O-])cc1O | inactive | inactive |  |  | inactive | inactive | inactive |  | 4.47 µM (active) |  | inactive | inactive |  |  |  |  | inactive |  |  |
| Fc1ccc2[nH]c(CN3CCN(c4ccccn4)CC3)cc2c1 | inactive | inactive | inactive | inactive | inactive | inactive | inactive | inactive | inactive | inactive | inactive | inactive |  |  |  |  |  |  |  |
| NC(=O)C(c1ccccc1)(c1ccccc1)[C@@H]1CCN(CCc2ccc3c(c2)CCO3)C1 | inactive | inactive | inactive | inactive | inactive | inactive | inactive |  | inactive |  | inactive | inactive |  |  |  |  |  |  |  |
| O=C1CC[C@@H](C(=O)N2CSC[C@H]2C(=O)O)N1 ([pGlu]-[Thz]-OH) | inactive |  | inactive | inactive | inactive | inactive | inactive | inactive | inactive | inactive | inactive | inactive | -16.5% | -0.509% | -18.5% |  | inactive | inactive | -28.4 |
